Compound activity from PubChem BioAssay.
A selection: hits, their analogues and other compounds. The true share with any hit is near 2.8%.
Pol iota inh – qHTS for Inhibitors of Polymerase Iota. AID 588590, 2011. Potency, µM (titrated, usually from 115 µM), hits mostly inhibitors. 1% of 390,000 active. Pol iota fluorescent replication assay, 10 min
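Fluorescent replication assay read twice, at 0 min and 10 min after adding 50 nM (final) substrate. Enzyme (10 nM) and compounds were first incubated 15 min at room temperature; enzyme-free buffer wells were negative controls.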
Pol eta inh – qHTS for Inhibitors of Polymerase Eta; AID 588591, 2011; DNA polymerase eta (Homo sapiens), Q9Y253; 1.2% of 390,000 active; Potency, µM (highest dose often 114 µM), actives largely listed as inhibitors; recombinant Pol eta, fluorescent DNA replication assay
Target sequence (Q9Y253 whole entry, looked up): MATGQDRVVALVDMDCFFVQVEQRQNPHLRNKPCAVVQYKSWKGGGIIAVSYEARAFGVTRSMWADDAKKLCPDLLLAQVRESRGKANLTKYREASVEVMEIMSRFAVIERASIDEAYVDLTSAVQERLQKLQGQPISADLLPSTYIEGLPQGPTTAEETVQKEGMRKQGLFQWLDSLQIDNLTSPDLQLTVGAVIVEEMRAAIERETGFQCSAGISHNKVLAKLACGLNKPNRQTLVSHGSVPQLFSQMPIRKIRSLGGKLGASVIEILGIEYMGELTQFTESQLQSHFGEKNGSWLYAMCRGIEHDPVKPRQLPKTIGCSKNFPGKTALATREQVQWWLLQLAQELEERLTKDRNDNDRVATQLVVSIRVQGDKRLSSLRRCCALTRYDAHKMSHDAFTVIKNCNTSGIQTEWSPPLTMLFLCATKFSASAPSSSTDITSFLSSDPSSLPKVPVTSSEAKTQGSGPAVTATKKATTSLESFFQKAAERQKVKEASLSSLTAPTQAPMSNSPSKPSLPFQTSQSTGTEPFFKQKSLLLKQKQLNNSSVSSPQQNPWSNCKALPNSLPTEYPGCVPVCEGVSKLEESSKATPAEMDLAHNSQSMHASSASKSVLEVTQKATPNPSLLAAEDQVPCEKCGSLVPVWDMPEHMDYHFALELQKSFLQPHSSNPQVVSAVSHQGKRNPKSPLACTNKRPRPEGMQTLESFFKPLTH
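Fluorescent replication assay: 50 nM final substrate added after a 15 min room-temperature compound preincubation with 10 nM enzyme. Signal taken at 0 min and again at 10 min.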
Pol kappa inh – qHTS for Inhibitors of Polymerase Kappa | DNA polymerase kappa (Homo sapiens), Q9UBT6 | purified Pol kappa, fluorescent DNA synthesis assay, 10 min | Potency, µM (top dose mostly 107 µM), actives largely listed as inhibitors | 0.53% of 400,000 active | AID 588579, 2011
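Enzyme at 10 nM met test compounds for 15 min at room temperature. Substrate addition (50 nM final) began the reaction, which was monitored by fluorescence at 0 and 10 min.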
FEN1 inh-1 – qHTS Assay for the Inhibitors of Human Flap endonuclease 1 (FEN1) | AID 588795, 2011 | 0.35% of 390,000 active | Recombinant FEN1 flap cleavage, fluorescence, 15 min | P39748 | Potency, µM (highest dose often 114 µM), usual class: inhibitors; further: nearly all actives have a fitted effect of over 65% in size
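Recombinant FEN1 (10 nM) was preincubated with pin-transferred compounds for 15 min at room temperature, then flap DNA substrate (50 nM final) was added. Plates were read at 0 and 15 min, and normalized concentration–response data were fitted to a four-parameter Hill equation.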
POLB inh – qHTS Assay for Inhibitors of DNA Polymerase Beta; Pol beta primer extension/strand displacement, fluorescence kinetic; 1.3% of 340,000 active; Potency, µM (doses to about 114 µM), usual class: inhibitors
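Human Pol beta at 10 nM; strand-displacement substrate 50 nM final. Compound exposure 15 min at room temperature before start, reaction 10 min at room temperature.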
PI5P4K alpha inh – qHTS for Inhibitors of phosphatidylinositol 5-phosphate 4-kinase (PI5P4K). PI5P4Kalpha enzyme, ADP-Glo luminescence, 60 min; hits give low values. max response, %. 1.2% of 330,000 active. AID 652105, 2013; active means max response of -50% or lower; inconclusive means between -30% and -50%; inactive means -30% or higher; further: value at the top dose of about 77 µM
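PI5P4Kalpha ADP-Glo assay; 5 microM ATP final; 60 min RT reaction; HEPES pH 7.4/EGTA/CHAPS, 5% DMSO; controls lacking substrate or enzyme; luminescent end-point.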
FEN1 inh-2 – qHTS Assay for the Inhibitors of FEN1: Confirmatory Assay for Cherry-picked Compounds; shares compounds with FEN1 inh-1; FEN1 flap cleavage, TAMRA/BHQ2 fluorogenic DNA substrate; Potency, µM, most hits filed as inhibitors; 79% of 880 active; AID 720498, 2013; further: nearly all actives have a fitted effect of over 60% in size
Large screens that a line does not name were inactive (follow-up assays come after a bar, where shown). Unless noted, the call rests on the fitted dose curve; in most records, active means well fitted curve in the direction sought with a large enough effect; inconclusive means small, poorly fitted or top-dose-only effect, or another doubt; inactive means no such curve, though single readings can be large; an effect the other way counts as inactive or inconclusive.

NC(=O)C1C(=O)c2ccccc2C1(C[N+](=O)[O-])c1ccccc1 (stereo unspecified)	FEN1 inh-1 45µM (no result: POLB inh) | FEN1 inh-2 43
O=C(NN=C1CCCC1)c1ccc(O)cc1O	Pol iota inh inconclusive | FEN1 inh-2 43
Cc1cccc(-c2nc(CSCC(=O)NCCc3ccc(Cl)cc3)c(C)o2)c1	FEN1 inh-1 inconclusive (no result: PI5P4K alpha inh)
COc1ccc2cc3[n+](cc2c1OC)CCc1cc2c(cc1-3)OCO2	Pol iota inh inconclusive, FEN1 inh-1 inconclusive | FEN1 inh-2 inconclusive
O=C(N/N=C/c1cccc(Cl)c1Cl)Nc1ccccc1	none (no result: PI5P4K alpha inh)
CN(C)CCCNc1ncnc2sc(-c3ccccc3)cc12	Pol iota inh inconclusive, FEN1 inh-1 inconclusive, POLB inh inconclusive | FEN1 inh-2 inconclusive
CCOc1cc(/C=C2\SC(=S)N(NC(=O)c3cccnc3)C2=O)ccc1O	Pol iota inh 28µM, Pol eta inh inconclusive, FEN1 inh-1 inconclusive, POLB inh inconclusive | FEN1 inh-2 85
COc1cc(/C=C2/SC(=S)N(Cc3ccccc3)C2=O)ccc1O	Pol iota inh 40µM, Pol eta inh inconclusive, Pol kappa inh inconclusive, FEN1 inh-1 inconclusive, POLB inh 10µM | FEN1 inh-2 85
O=[N+]([O-])c1c(Nc2ccccc2)ccc2nonc12	none
COc1cc(/C=C2\C(=N)N3N=C(S(C)(=O)=O)SC3=NC2=O)ccc1OC(=O)c1cccs1	Pol eta inh inconclusive
CCN(CC)Cc1cc(Nc2c3ccccc3nc3c4ccccc4n(C)c23)cc(CN(CC)CC)c1O	Pol iota inh inconclusive, Pol eta inh inconclusive, Pol kappa inh inconclusive, FEN1 inh-1 28µM (no result: POLB inh) | FEN1 inh-2 19
CCOC(=O)C(C)Oc1ccc(NC(=O)C(Cl)Cl)cc1 (stereo unspecified)	none
Cc1ccc(C(=O)C2=C(O)C(=O)N(Cc3ccco3)C2c2cccc(Cl)c2)o1 (stereo unspecified)	none
Cc1nc(CNS(=O)(=O)c2cccc(F)c2)cs1	none (no result: PI5P4K alpha inh)
COc1cc(/C=C2/SC(=S)N(c3c(C)n(C)n(-c4ccccc4)c3=O)C2=O)ccc1O	Pol iota inh 28µM, Pol eta inh inconclusive, FEN1 inh-1 inconclusive, POLB inh 28µM | FEN1 inh-2 inconclusive
c1ccc2c(NCCc3c[nH]c4ccccc34)c3ccccc3nc2c1	Pol iota inh inconclusive, Pol eta inh inconclusive, FEN1 inh-1 inconclusive, POLB inh 13µM | FEN1 inh-2 21
CCCCCCCCCCCCCCC[C@H](O)[C@@H](N)CO	none (no result: Pol iota inh, Pol eta inh, FEN1 inh-1, POLB inh, PI5P4K alpha inh)
CC(OC(=O)Cn1cnc2c1c(=O)n(C)c(=O)n2C)C(=O)NC(C)c1ccc(Cl)cc1Cl (stereo unspecified)	none (no result: POLB inh)
C=CCn1c[n+](CC(=O)c2ccc(Br)s2)c2ccccc21	none
CCN(CC)Cc1cc2[nH]c3c4ccc(Cl)cc4ncc3c2cc1OC	Pol iota inh inconclusive, Pol kappa inh inconclusive, FEN1 inh-1 14µM, POLB inh 50µM | FEN1 inh-2 inconclusive
COc1ccc(N2CCc3c(C)nc4c(OC)cc(OC)cc4c32)cc1	FEN1 inh-1 40µM, POLB inh 40µM | FEN1 inh-2 38
C/C(=N/NC(=O)c1ccco1)c1cccc(NC(=O)c2ccc(C)s2)c1	Pol kappa inh 89µM | FEN1 inh-2 inconclusive
COc1cc(/C=C2\SC(=S)N(NC(=O)c3ccc(O)c(OC)c3)C2=O)ccc1O	Pol iota inh 22µM, Pol eta inh inconclusive, FEN1 inh-1 inconclusive, POLB inh inconclusive, PI5P4K alpha inh inconclusive | FEN1 inh-2 43
O=C(O)CCCCCN1C(=O)c2ccc(C(=O)O)cc2C1=O	none (no result: PI5P4K alpha inh)
CN(CCCS(=O)(=O)[O-])c1ccc(/C=C/c2ccc3ccccc3[n+]2C)cc1	Pol iota inh inconclusive
Cc1ccc(-c2cc(C(=O)Nc3ccc(S(=O)(=O)Nc4ncccn4)cc3)[nH]n2)c(O)c1C	Pol iota inh inconclusive, Pol eta inh 45µM, FEN1 inh-1 inconclusive, POLB inh inconclusive | FEN1 inh-2 inconclusive
O=C1Nc2ccccc2C1C(C[N+](=O)[O-])c1ccccn1 (stereo unspecified)	FEN1 inh-1 inconclusive | FEN1 inh-2 9.5
COc1cc(/C=C2\SC(=S)N(NC(=O)c3ccccc3OC)C2=O)ccc1O	Pol iota inh 50µM, Pol eta inh inconclusive, FEN1 inh-1 inconclusive, POLB inh 18µM | FEN1 inh-2 inconclusive
Cc1ccc(C2CC(=O)Oc3cc(O)ccc32)cc1 (stereo unspecified)	none
CN(C)c1ccc(C=C2SC(=S)NC2=O)cc1	Pol iota inh inconclusive, Pol eta inh inconclusive (no result: POLB inh) | FEN1 inh-2 inconclusive
Cc1ccc(S(=O)(=O)n2nc(-c3ccccc3)nc2NCc2ccccc2Cl)cc1	Pol iota inh inconclusive (no result: PI5P4K alpha inh)
CCOC(=O)c1cc2c(=Cc3ccc(N(C)C)cc3)c3ccccc3n2[n+]1C	Pol iota inh 40µM, Pol eta inh inconclusive, FEN1 inh-1 22µM (no result: POLB inh) | FEN1 inh-2 34
Cc1cc2c(=Cc3ccc(N(C)C)cc3)c3ccccc3n2[n+]1C	Pol iota inh 79µM, Pol eta inh inconclusive, Pol kappa inh inconclusive, FEN1 inh-1 14µM (no result: POLB inh) | FEN1 inh-2 27
COc1cc(/C=C2\SC(=S)N(NC(=O)c3ccncc3)C2=O)ccc1O	Pol iota inh 22µM, Pol eta inh inconclusive, FEN1 inh-1 inconclusive | FEN1 inh-2 76
O=C(CSCc1ccc(Cl)cc1)Nc1ccc2c(c1)OCCO2	none
CCOC(=O)c1cnc2c(ccc3ccccc32)c1NCCCN(C)C	Pol iota inh inconclusive, FEN1 inh-1 50µM, POLB inh inconclusive | FEN1 inh-2 38
COc1cc([N+](=O)[O-])ccc1-c1ccc(/C=N\n2cnnc2)o1	Pol iota inh inconclusive, POLB inh inconclusive
O=C(COc1cccc2ccccc12)N/N=C/c1ccccc1OCc1ccc(C(=O)O)cc1	Pol eta inh 79µM, FEN1 inh-1 inconclusive, POLB inh 89µM | FEN1 inh-2 85
COc1ccc(CCNc2c3ccccc3nc3ccccc23)cc1OC	Pol iota inh inconclusive, Pol eta inh inconclusive, Pol kappa inh inconclusive, FEN1 inh-1 50µM, POLB inh 6.3µM | FEN1 inh-2 inconclusive
Cc1cccc(-n2c(O)c(C=Nc3ccccc3-c3n[nH]c(=S)[nH]c3=O)c3ccccc3c2=O)n1	none
CC(/C=C1\SC(=S)N(NC(=O)c2ccncc2)C1=O)=C\c1ccccc1	Pol iota inh inconclusive
CCCCC[C@@H]1[C@H]2[C@H]3C(=O)N(c4ccccc4)C(=O)[C@H]3CC(=O)[C@H]2[C@H](c2ccccc2)N1S(=O)(=O)c1ccc(C)cc1	none (no result: Pol iota inh, Pol eta inh, Pol kappa inh, FEN1 inh-1, POLB inh)
